Experiments:
[1] = test system: Human papillomavirus type 1a protein E7 (residues 44-93); test: HPV1a E7 fragment binders on microarrays, primary screen, biochemical, small-molecule microarray, residues 44-93, 635 nm fluorescence (AID 1108); settings: small-molecule microarray binding, fluorescence 635 nm; higher = more signal;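 note: E7 fragment applied at 1 µg/mL in TBST for 1 h at 4 C; score combines spot fluorescence with its signal to noise ratio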
[2] = modulators of HCV replicon luciferase signal, primary screen, HCV replication inhibitor project, Huh7 cells, luciferase reporter (AID 1109); settings: 48 h, higher = more signal;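 note: huh7 hepatoma cells harbouring a luciferase neomycin HCV replicon reporter; luciferase luminescence as measure of HCV replicon replication; test concentration not given here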
[3] = target: Left-right determination factor 2 (Homo sapiens) (UniProt O00292); test: LEFTY2 binders on small-molecule microarrays, primary screen, biochemical, small-molecule microarray, 635 nm fluorescence scan (AID 1110); settings: LEFTY2 binding, higher = more signal
Chain of Left-right determination factor 2 (Homo sapiens) (O00292 whole entry, looked up): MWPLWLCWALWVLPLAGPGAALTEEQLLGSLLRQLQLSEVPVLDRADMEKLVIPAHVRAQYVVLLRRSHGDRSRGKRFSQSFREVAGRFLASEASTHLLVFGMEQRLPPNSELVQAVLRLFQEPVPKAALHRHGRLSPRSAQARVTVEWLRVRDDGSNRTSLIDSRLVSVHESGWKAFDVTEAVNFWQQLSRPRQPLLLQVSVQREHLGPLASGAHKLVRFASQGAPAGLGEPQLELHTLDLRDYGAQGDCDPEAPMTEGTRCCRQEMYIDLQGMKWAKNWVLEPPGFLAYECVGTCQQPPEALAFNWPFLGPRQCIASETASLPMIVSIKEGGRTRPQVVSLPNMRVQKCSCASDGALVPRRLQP

[4] = target: Calmodulin-1 (Homo sapiens) (UniProt P0DP23); test: CALM1 binders on microarrays, EGTA buffer, profiling panel, biochemical, small-molecule microarray, Cy5-labelled CALM1 (AID 1111); settings: Cy5-CALM1 binding fluorescence, higher = more signal;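 note: labelled calmodulin applied in Tris saline Tween buffer holding calcium plus EGTA and DTT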
[5] = target: Calmodulin-1 (Homo sapiens) (UniProt P0DP23); test: calcium-bound CALM1 binders on microarrays, profiling panel, artefact control for SMM control-protein annotation, biochemical, small-molecule microarray, Cy5-labelled CALM1, plus calcium (AID 1112); settings: Cy5-CALM1 binding fluorescence, higher = more signal;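 note: score merges spot fluorescence with signal to noise from triplicate slides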
[6] = small-molecule microarray binders of probe aWnt5a, primary screen, biochemical, biotinylated probe, 635/667 nm fluorescence (AID 1113); settings: higher = more signal;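 note: score merges 667 nm fluorescence intensity with signal-to-noise per printed feature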
[7] = small-molecule microarray binders of probe aShh, primary screen, biochemical, biotinylated probe, 635/667 nm fluorescence (AID 1114); settings: higher = more signal;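 note: probe is biotin-labelled aShh protein from a stem cell growth factor screen; measures binding of labelled protein to compounds printed on the slide; score merges feature fluorescence at 667 nm with signal-to-noise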
[8] = small-molecule microarray binders of probe aNog, primary screen, biochemical, biotinylated probe, 635/667 nm fluorescence (AID 1115); settings: higher = more signal;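 note: probe is biotinylated aNog protein used at 0.15 µg/mL for 1 h at 4 C; z-score combines 667 nm fluorescence of each spot with its signal to noise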
[9] = target: Torsin-1A-interacting protein 1 (Homo sapiens) (UniProt Q5JTV8); test: LAP1 binders from COS7 cell lysate, primary screen, small-molecule microarray, 635/667 nm fluorescence (AID 1116); settings: COS7-hLAP1 lysate binding, 635 nm fluorescence, higher = more signal
Chain of Torsin-1A-interacting protein 1 (Homo sapiens) (Q5JTV8 whole entry, looked up): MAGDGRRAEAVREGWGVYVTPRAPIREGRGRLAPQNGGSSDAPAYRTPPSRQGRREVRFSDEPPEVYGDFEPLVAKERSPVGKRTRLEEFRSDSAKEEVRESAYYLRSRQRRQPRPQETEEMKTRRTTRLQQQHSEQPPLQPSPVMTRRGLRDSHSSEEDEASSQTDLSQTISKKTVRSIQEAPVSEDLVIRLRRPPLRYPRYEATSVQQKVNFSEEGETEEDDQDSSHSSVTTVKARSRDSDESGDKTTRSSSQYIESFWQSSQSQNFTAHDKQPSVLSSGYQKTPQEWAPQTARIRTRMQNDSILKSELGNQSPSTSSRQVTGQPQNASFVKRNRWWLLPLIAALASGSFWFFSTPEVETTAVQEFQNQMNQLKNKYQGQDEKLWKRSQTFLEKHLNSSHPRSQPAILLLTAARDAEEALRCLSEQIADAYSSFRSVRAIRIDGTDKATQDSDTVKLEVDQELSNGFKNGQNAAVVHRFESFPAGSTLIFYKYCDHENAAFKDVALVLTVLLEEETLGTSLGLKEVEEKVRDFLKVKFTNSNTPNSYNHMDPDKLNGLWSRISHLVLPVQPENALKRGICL

[10] = target: Alpha-bungarotoxin (Bungarus multicinctus) (UniProt P60615); test: alpha-bungarotoxin binders on microarray, profiling panel, artefact control for SMM control protein annotation, biochemical, small-molecule microarray, Alexa647 label, 635/667 nm fluorescence (AID 1117); settings: alpha-BTX-A647 binding fluorescence, higher = more signal
Chain of Alpha-bungarotoxin (Bungarus multicinctus) (P60615 whole entry, looked up): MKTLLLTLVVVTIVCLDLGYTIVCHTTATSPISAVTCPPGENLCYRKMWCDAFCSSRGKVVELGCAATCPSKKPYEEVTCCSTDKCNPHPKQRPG

Row | Compound | composite z-score [1] | z-score [2] | composite z-score [3] | composite z-score [4] | composite z-score [5] | composite z-score [6] | composite z-score [7] | composite z-score [8] | composite z-score [9] | composite z-score [10]
1 | COCCCNC(=O)[C@]1(CCC(=O)OC(C)(C)C)N=C(c2ccc(OCCCO)cc2)O[C@@H]1c1ccccc1CN=[N+]=[N-] | 1.31 | -1.74 | 0.254 | 1.38 | 0.282 | 0.45 | 0.147 | 2.04 | 1.29 | 0.312
2 | COC(=O)[C@]1(CCC(=O)OC(C)(C)C)N=C(c2ccc(OCCCO)cc2)O[C@@H]1c1ccccc1CN=[N+]=[N-] | -0.0058 | -3.32 | -0.684 | 0.884 | 0.367 | -0.0045 | 0.147 | 0.977 | 0.157 | 0.869
3 | O=C(NCCN1CCOCC1)[C@@H]1c2ccccc2C(=O)N(C2CCCCC2)[C@H]1c1ccc(CO)cc1 | 1.44 | -1.49 | -0.0308 | 0.0999 | -0.336 | -0.101 | -0.138 | 0.76 | 0.0614 | -0.0569
4 | COc1ccccc1CN1C(=O)c2ccccc2[C@@]2(Cc3ccccc3N(CC(C)C)C2=O)[C@@H]1c1ccc(CO)cc1 | -0.461 | -0.785 | -0.389 | -0.235 | -0.69 | -0.091 | -0.214 | -0.175 | -0.247 | -0.257
5 | CCCC[C@@H]1C[C@H]1[C@@H](NC(=O)c1ccco1)c1ccccc1C(F)(F)F | 0.209 | -1.42 | -0.23 | 1.75 | 1.2 | 0.948 | 2.6 | 2.94 | 0.58 | 1.84
6 | CC(C)OC(=O)C=C1C[C@@H](c2ccccn2)O[C@@H](c2ccccn2)O1 | -0.0187 | -0.884 | 1.05 | -1.38 | -0.98 | -0.0607 | 0.489 | -0.457 | 0.429 | 0.6
7 | CC(C)N1C(=O)[C@@]2(Cc3ccccc31)c1ccccc1C(=O)N(Cc1ccccc1Cl)[C@H]2c1ccc(CO)cc1 | -0.469 | -0.791 | -0.893 | -0.493 | -0.805 | -0.105 | -0.262 | -0.179 | -1.05 | -0.216
8 | C=CCN1C(=O)[C@]2(O[C@H](CCn3cc([C@H](O)c4ccccc4)nn3)[C@@H]([Si](C)(C)c3ccc(OC)cc3)[C@@H]2C)c2ccccc21 | -1.22 | -2.71 | -0.901 | -0.525 | 0.227 | -0.124 | -0.0146 | -0.223 | -0.252 | -1.56
9 | COC(=O)[C@@]1(Cc2ccc(OC)cc2)[C@H]2c3cc(C(=O)N4CCCC4)n(CCN4CNCC4=O)c3C[C@H]2CN1C(=O)c1ccccc1 | 0.218 | -0.0994 | -0.0543 | 1.14 | 0.751 | 1.19 | 2.77 | 2.43 | 1.11 | -0.169
10 | COC(=O)[C@@]1(Cc2ccc(F)cc2)[C@H]2c3cc(C(=O)N(C)C)n(Cc4cc(F)c(F)c(F)c4)c3C[C@H]2CN1C(=O)c1ccccc1 | 1.32 | -2.75 | -0.323 | 1.6 | 1.01 | 0.245 | 0.566 | 2.27 | 1.16 | 1.17
11 | CO[C@H]1O[C@H](CO)[C@@H](OC(=O)Nc2ccc(C(F)(F)F)cc2)[C@H](OC(=O)Nc2ccc3c(c2)OCO3)[C@@H]1OC(=O)Nc1ccc2c(c1)OCO2 | 0.335 | -2.44 | 0.819 | 0.784 | -0.764 | 0.101 | 0.221 | 1.71 | 1.34 | 0.943
12 | Cc1nc2cc(Br)ccc2c(=O)o1 | 0.686 | -0.569 | 0.4 | 0.66 | 0.202 | -0.198 | -0.481 | -0.483 | 0.197 | 0.206
13 | O=C(NC1CC1)[C@@H]1c2ccccc2C(=O)N(Cc2ccccc2Cl)[C@H]1c1ccc(CO)cc1 | 0.791 | -2.09 | 0.697 | 1.08 | 0.287 | -0.0765 | -0.138 | 0.233 | 1.46 | 0.759
14 | Cc1ccc(S[C@]2(C(=O)O)CC(=O)N(C(C)C)[C@@H]2c2ccc(CO)cc2I)cc1 | 0.506 | -1.31 | -0.195 | 1.75 | 0.845 | 0.0611 | 0.111 | 1.65 | 0.836 | 1.18
15 | COC(=O)[C@@]1(Cc2ccc(OC)cc2)[C@@H]2C(=CC(=O)[C@H]2CC(=O)C(=O)N2CCCC2)CN1C(=O)c1ccccc1 | -0.514 | -1.88 | -0.505 | 0.946 | 0.713 | 0.368 | 1.06 | 1.04 | 0.674 | 0.15
16 | COc1ccc([Si](C)(C)[C@@H]2[C@@H](CCO)O[C@]3(C(=O)N(Cc4ccc(N(C=O)c5ccccc5)cc4)c4ccccc43)[C@H]2C)cc1 | 0.121 | -4.67 | 0.0196 | 1.32 | 0.973 | -0.0203 | 0.385 | 0.286 | 0.419 | 1.62
17 | CC(=O)NCCCC[C@@H]1NC(=O)[C@H]2C[C@@H](C(=O)NCCCCCCNC(=O)CS)[C@@H](c3ccc(O)cc3)N2C1=O | 1.06 | -0.532 | -0.747 | 0.362 | -0.295 | -0.124 | 0.131 | 0.0933 | 0.284 | 1.33
18 | C=CCNC(=O)[C@@H]1[C@H]2C(=O)O[C@H](c3ccccc3)[C@H](c3ccccc3)N2[C@H](c2ccc(O)cc2)[C@@]12C(=O)N(C(=O)OCCOC)c1ccc(C#CCNC(N)=O)cc12 | 1.32 | -0.578 | 0.31 | 1.83 | 0.294 | 0.0017 | 1.68 | 0.681 | 1.45 | 0.83
19 | O=C1[C@@]23C=C(Br)[C@H](C[C@@H]2CCOC3)[C@@]12CO2 | 0.364 | -2.17 | 0.459 | -0.206 | -0.657 | -0.0585 | 0.151 | -0.303 | 1.53 | 0.331
20 | O=C(CS)NCCCCCCNC(=O)[C@@H]1C[C@@H]2C(=O)NCC(=O)N2[C@@H]1c1cccc(OCCO)c1 | 1.41 | -0.895 | -0.709 | 2.44 | -0.215 | -0.177 | -0.188 | -0.652 | 1.21 | 1.1
21 | COCCOC(=O)N1C(=O)[C@@]2(c3cc(C#CCC(C(=O)OC)C(=O)OC)ccc31)[C@H](c1ccccc1OCCO)N1[C@H](c3ccccc3)[C@H](c3ccccc3)OC(=O)[C@H]1[C@@H]2C(=O)NC[C@H](O)c1ccccc1 | 0.948 | -2.28 | 1.44 | 0.832 | 0.277 | 0.0718 | 0.275 | 0.237 | 0.876 | 0.926
22 | CCC[C@@H]1C[C@@]1(CCC)[C@@H](NC(=O)c1ccccc1)c1cccc(Cl)c1 | 1.37 | -0.75 | -0.278 | 1.97 | 1.43 | 1.09 | 1.35 | 0.311 | 1.04 | 1.74
